# Compounds without any hit were thinned out: in the full panel of roughly 83,000, 20% have a hit.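 In brief: 96-well plates, 48 h treatment, single concentration, percent growth endpoint.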 Calls of active or inactive are those of the source. Rule for the calls: active = growth percent below 10; inactive = the rest.
# Test system: HL-60(TB) leukemia
# Test: NCI-60 one-dose screen, 48 h (100 = growth as untreated, 0 = no growth, -100 = all killed)
# Settings: 10 µM unless noted
row,Compound,growth
1,COc1ccc(-c2nc(N=Nc3c(O)[nH]c4ccccc34)nc(N3CCOCC3)c2C#N)cc1,90.5% (inactive)
2,N#C/C(=C\c1cccc2cnccc12)N1N=NC2C=CC=CC21 (stereo not given),8.65% (active)
3,COc1ccc(-c2nc(N/N=C/c3ccco3)nc(N3CCOCC3)c2C#N)cc1,94.8% (inactive)
4,CC1(O)COCCCCOc2c(CN)cccc2NC(=O)c2nc(cnc2N)-c2ccc(cc2)S(=O)(=O)C(C)(C)C1 (stereo not given),-54.7% (active)
5,COc1ccc(Nc2c3c4c(cccc4[nH]c2=O)C(=O)c2ccccc2-3)cc1,-60.4% (active)
6,OC(CBr)CCBr (stereo not given),103% (inactive)
7,CC(=O)Nc1ccc(S(=O)(=O)N/N=C(\C)c2ccc(C)cc2C)cc1,86.4% (inactive)
8,ClC1c2ccccc2CCc2ccccc21,122% (inactive)
9,CC(C)(C)n1cc(-c2ccnc(NCCCNS(=O)(=O)c3ccccc3)c2)c(-c2cccc(O)c2)n1,32.8% (inactive)
10,Cc1nc(N/N=C/c2cn(-c3ccccc3)nc2-c2cc3ccccc3oc2=O)sc1N=Nc1ccccc1,89% (inactive)
11,CCOc1c(OC)cc2c(c1O)C(=O)N[C@@H]1[C@@H](O)[C@@H](O)[C@H](O)C[C@@H]21,100% (inactive)
12,CCc1cc2n(n1)-c1ncc(C(=O)OC)cc1Oc1ccccc1-2,105% (inactive)
13,O=C(Nc1ccc2ncnc(Nc3ccc(F)c(Cl)c3)c2c1)c1cccs1,89.7% (inactive)
14,O=C1O[C@H]([C@H](O)CO)C(O)=C1O,99.5% (inactive)
15,COc1ccc2cc(-c3cc(OC)c(OC)c(OC)c3)c(=O)oc2c1,55.3% (inactive)
